From PubChem BioAssay AID1240 (Sanford-Burnham Center for Chemical Genomics, 2008)
In all, about 50,000 compounds went through this assay and about 800 (1.6%) showed an effect of 50% or more. This excerpt belongs to a sample that is enriched for strong results.

target: Bcl-2-like protein 10 (Homo sapiens) (UniProt Q9HD36); assay: Phenotype converters, Bcl-B/TR3 peptide binding displacement, primary biochemical FP (AID 1240); conditions: GST-Bcl-B / FITC-TR3 peptide fluorescence polarization; stronger effect = higher value; compound at 3.75 mg/L;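 also: 0% = Bcl-B with tracer peptide and DMSO and 100% = tracer peptide lacking Bcl-B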
Sequence (Q9HD36 whole entry, looked up): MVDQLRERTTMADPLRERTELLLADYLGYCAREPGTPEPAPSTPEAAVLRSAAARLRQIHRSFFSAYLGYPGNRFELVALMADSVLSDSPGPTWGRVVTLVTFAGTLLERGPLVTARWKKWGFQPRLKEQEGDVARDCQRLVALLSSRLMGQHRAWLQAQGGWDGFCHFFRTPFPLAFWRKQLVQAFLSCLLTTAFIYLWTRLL

Structure (SMILES)	displacement [%]
Cc1ccccc1C(=O)N1CCN(c2nc3ccc([N+](=O)[O-])cc3s2)CC1	161
O=C(CCCC(=O)OCC(F)(F)C(F)F)Nc1nccs1	9.8
O=C(CSc1nc(-c2ccccc2)c(-c2ccccc2)o1)Nc1ccccc1	-4.2
COc1ccc(C2=NC(=Cc3ccc(Br)cc3)C(=O)O2)cc1	22.5
Brc1ccc2nc(N3CCNCC3)nc(-c3ccccc3)c2c1	-8.1
CSc1nc2sc3c(c2c(=O)n1Cc1ccccc1)CCN(C)C3	-6.8
CN1C(=O)/C(=C\c2ccc(OCc3cccc4ccccc34)cc2)SC1=S	-0.8
COc1ccc(/C=C2/C=C(c3ccccc3)OC2=O)c(OC)c1	-30
Cc1onc(-c2ccccc2Cl)c1C(=O)Nc1sc(C)c(C)c1C(=O)OC(C)C	-6.3
Cc1cc(C)c(-n2c(O)c(/C=C3\C=Nc4ccccc43)c(=O)[nH]c2=O)c(C)c1	-4.1
COc1ccc(/C=C2\SC(=S)N(NC(=O)c3cccnc3)C2=O)cc1	3.4
COc1ccc(CCN=Cc2c(C(F)(F)F)[nH]n(-c3nc4ccccc4s3)c2=O)cc1OC	69.9
O=C(/C=C/c1ccc(-c2cc(Cl)ccc2Cl)o1)c1ccco1	126
N#C/C(=C\c1ccc(-c2cccc(C(F)(F)F)c2)o1)c1ccc(Cl)cc1	-15.3
CC(=O)OC(c1c(F)c(F)c(F)c(F)c1F)c1c(F)c(F)c(F)c(F)c1F	3
O=C1CC(c2ccccc2)CC(O)=C1C=NCc1ccc2c(c1)OCO2 (centres undefined)	-2.5
COc1ccc(CC(c2nc3ccccc3[nH]2)C(C)c2nc3ccccc3[nH]2)cc1 (centres undefined)	8
CCOc1ccc2ccc(OCC)c(/C=C3/SC(=S)NC3=O)c2c1	-0.8
Cc1ccc(C(=O)Nc2cccc3ccccc23)o1	16.6
CCOC(=O)C1=C(C)N=c2s/c(=C\c3ccc(NC(C)=O)cc3)c(=O)n2C1c1ccc(OC)c(OC)c1 (centres undefined)	88.9
CCOc1cc(C2NC(=S)NC(C)=C2C(=O)Nc2ccc(Cl)cc2)ccc1O (centres undefined)	-3.2
CCc1ccc(OCC(=O)Nc2ccc(-c3nc4ccccc4o3)c(O)c2)cc1	0.8
CC(=O)n1cc(/C=C2\N=C(c3ccc(C(C)(C)C)cc3)OC2=O)c2ccccc21	72.1
O=C(N/N=C/c1ccc([N+](=O)[O-])o1)c1ccc(Cl)c(Cl)c1	19
O=[N+]([O-])c1ccc(C[n+]2cc(-c3ccc(Cl)c(Cl)c3)n3c2CCC3)cc1	9.6

Structure (SMILES)	displacement [%]
COc1ccc(N(CC(=O)N2CCN(c3ccccc3OC)CC2)S(=O)(=O)c2ccccc2)c(OC)c1	8.6
COc1cc(/C=N/N2C(=O)c3ccccc3C2=O)c([N+](=O)[O-])cc1OC	-1.8
Cc1cc(C)cc(OCC(=O)N2CCN(c3ccc([N+](=O)[O-])cc3)CC2)c1	-3.5
COc1ccc(N/C(C)=C/C(=O)c2ccc(Cl)cc2)c(OC)c1	0.8
Cc1cc(N(C)/N=C/c2ccccc2Cl)nc(-c2ccccc2O)n1	5.1
CC(C(=O)O)N1C(=O)/C(=C/c2ccc3c(c2)OCO3)SC1=S (centres undefined)	9.1
COc1c(Cl)cc(C(=O)Nc2cc(-c3nc4cc(Cl)ccc4o3)ccc2C)cc1Cl	7.7
O=C(Nc1ccccc1)/C(=C\c1cccc(Br)c1)NC(=O)c1ccccc1	4.5
Cc1cccc(N2C(=O)/C(=C/c3ccco3)SC2=S)c1C	1.9
COc1ccc(Br)cc1C(=O)Nc1ccc2oc(-c3ccccc3)nc2c1	-2.9
N#C/C(=C/c1ccc(Cl)cc1)C(=O)Nc1cccc(Br)c1	-9.8
CCOC(=O)C1=C(O)/C(=C/c2ccc(N(C)C)cc2)SC1=Nc1cccc2ccccc12	168
COc1cc(/C=C2\SC(N)=NC2=O)cc(Br)c1OCc1cccc2ccccc12	-62.1
CCc1cc(C)cc(OCCOc2ccc([N+](=O)[O-])cc2/C=C2/SC(=S)N(C)C2=O)c1	20.5
CCOC(=O)N1CCN(S(=O)(=O)c2ccc(C)cc2)C1	10.6
Cc1ccc(/C=C2\SC(=Nc3ccc(O)cc3)NC2=O)cc1	0.1
CSc1nnc2c(n1)OC(C(=O)c1ccccc1)Nc1ccccc1-2 (centres undefined)	13.5
C#CCn1cc(/C=C(/C#N)C(=O)Nc2ccc(OCC)cc2)c2ccccc21	5.9
COc1ccc(/C=C2/N=C(c3ccc(Br)cc3)OC2=O)cc1	99.4
COc1ccc(C2CC(=O)C3=C(C2)Nc2ccccc2NC3c2cc(C)ccc2C)cc1 (centres undefined)	-3.7
COc1ccc(CC(=O)Nc2ccc(Br)c(C)c2)cc1	7.5
O=[N+]([O-])c1ccc2oc(-c3ccccc3)nc2c1	5
COc1cc(Br)c(/C=c2/sc3nc4ccccc4n3c2=O)cc1OC	132
O=C(N/N=C/c1ccccc1Cl)c1ccccn1	-9.6
